Here are results for 35 molecules from ChEMBL document CHEMBL1157539, “Thousands of chemical starting points for antimalarial lead identification” (Nature, 2010).

The Inhibition is the share of the control response that was lost under treatment. A high value points to a strong effect.

In the first assay the test system is Plasmodium falciparum. Nature of the assay: GSK_TCMDC: Inhibition of Plasmodium falciparum Dd2 in whole red blood cells, using parasite LDH activity as an index of growth. Test compounds present at 2uM. In kind it is functional.
Turning to `CCNc1cc(C(=O)N[C@@H](Cc2ccccc2)[C@H](O)CNCc2cccc(-c3cncnc3)c2)cc(N2CCCC2=O)c1.O=C(O)C(F)(F)F`, the Inhibition was 96%.

The molecule `Br.Cc1cc(F)ccc1Nc1nc(N(C)c2ccccc2)c2cccc(O)c2n1` gave an Inhibition of 81%.

The molecule `O=S(=O)(c1ccc(Oc2ccccc2)cc1)N(CCC(O)(C(F)(F)F)C(F)(F)F)Cc1cccc(O)c1` had an Inhibition of 99%.

In the case of `CCC(CC)n1c(COC)cc2c3c(N)nc(N)nc3ccc21`, the Inhibition was found to be 0%.

Molecule `COc1ccc(C2C(C(=O)Nc3ccccc3)=C(C)Nc3c(C(=O)Nc4ccccc4)cnn32)cc1` (stereo not given) yielded an Inhibition of 66%.

In turn, `O=C(O)C(F)(F)F.c1cc(CN2CCN(c3ccncc3)CC2)cc(-c2ccc(-c3nc4ccccc4[nH]3)s2)c1` came in with an Inhibition of 100%.

The molecule `CC(C)N1CCC(N(Cc2ccc(-c3ccc(C(F)(F)F)cc3)cc2)C(=O)Cn2c(CCc3cccc(F)c3F)cc(=O)c3ccccc32)CC1.O=C(O)C(O)C(O)C(=O)O` gave an Inhibition of 73%.

Consider `Cc1c(-c2cccc(NC(=O)C(C)(C)Oc3ccc(Cl)cc3)c2)nc2ncccn12`, for which the Inhibition is 95%.

`Cl.O=C(Nc1cccc(Cl)c1Cl)N1CCc2cc3nccc(N4CCN5CCC[C@H]5C4)c3cc21` came in with an Inhibition of 100%.

The next assay deals with HepG2. Nature of the assay: GSK_TCMDC: Percent inhibition of human HepG2 cell line. Test compounds present at 10uM. Format: functional.
The molecule `COc1cc2nc(N3CCC(CNCc4ccc(-c5ccc(C(F)(F)F)cc5)cc4)CC3)nc(N)c2cc1OC` had an Inhibition of 99%.

With `CCn1c(-c2nc(-c3ccc4c(c3)OCO4)cnc2N)nc2cnccc21`, the Inhibition turned out to be 94%.

Take `CN1CCC(NCc2ccc(-c3ccc(S(=O)(=O)NC4CCC4)s3)cc2)CC1.O=C(O)C(F)(F)F`: the Inhibition was 31%.

As for `COc1ccc2c(NN=Cc3cccc(C)n3)ccnc2c1`, the Inhibition is reported as 0%.

Molecule `COc1cc(NC(=O)c2ccc3oc4ccccc4c3c2)ccc1OCCN1CCCCC1.Cl` displayed an Inhibition of 12%.

On to `Fc1ccc2[nH]ccc(=NN=CC=Cc3ccccc3)c2c1`, for which the Inhibition amounted to 29%.

The molecule `N#CC(c1cccc(Cl)c1)c1ccc2c(C(F)(F)F)cc(C(F)(F)F)nc2n1` (stereo not given) returned an Inhibition of 52%.

Take `COc1ccc(-c2cc(C(=O)N[C@@H](CC3CCCCC3)C(=O)NCCN3CCCCC3)ccc2O)cc1`: the Inhibition is on record as 3%.

Consider `Cc1cc(N[C@@H](Cc2ccccc2)C(=O)NCCOc2ccccc2)nc(NCC2CCCCC2)n1.O=C(O)C(F)(F)F`, for which the Inhibition was found to be 30%.

For `Cc1cccc2nc(-c3ccc(-c4cccc(NC(=O)NCc5cccc(F)c5)c4)s3)[nH]c12`, the Inhibition turned out to be 24%.

Regarding `FC(F)(F)c1ccc2[nH]c(-c3ccc(-c4cccc(CNCc5cnn(-c6ccccc6)n5)c4)cc3)nc2c1.O=C(O)C(F)(F)F`, the Inhibition is given as 19%.

The molecule `O=C(Nc1cc(C(F)(F)F)ccc1Cl)c1ccc(Cn2cc(Br)cn2)cc1` yielded an Inhibition of 24%.

The molecule `COc1ccc2nccc([C@@H](O)CN3CCC(NC(=O)C(=Cc4ccc(Cl)cc4Cl)c4ccc(-c5ccccc5)cc4)CC3)c2c1` returned an Inhibition of 1%.

As for `O=C(CNC1CCCCC1)Nc1cccc(C(=O)Nc2cccc(C(F)(F)F)c2)c1.O=C(O)C(=O)O`, the Inhibition turned out to be 17%.

Regarding `CN1CCC(Oc2ccc(Nc3nccc(NCC(O)c4ccccc4)n3)cc2Cl)CC1` (stereo not given), the Inhibition turned out to be 46%.

Turning to `O=C(C=Cc1ccccc1)Nc1ccc(C#CC=Cc2ccc(NC(=O)C=Cc3ccccc3)cc2)cc1`, the Inhibition is reported as 26%.

Take `CC(C)(CN1CCCC1)CN(Cc1ccc(-c2ccc(C(F)(F)F)cc2)cc1)C(=O)Cn1c(CCc2cccc(F)c2F)nc(=O)c2ccccc21.O=C(O)C(O)C(O)C(=O)O`: the Inhibition worked out at 57%.

Molecule `CCCNC(=O)Nc1cc2cc(-c3ccc(CN4CCCC4)cc3)ccc2n2c(C)nnc12` gave an Inhibition of 67%.

`COC(=O)c1ccc2nc(-c3ccc(C(=O)NC4CCN(Cc5ccccc5)CC4)s3)[nH]c2c1`: the Inhibition is 0%.

As to `COc1ccc2nccc(NC(=O)N3CCC(NCc4cc5ccccc5[nH]4)CC3)c2n1.O=C(O)C(=O)O`, the Inhibition is 27%.

For `COc1ccc(NC(=O)Nc2ccc(-c3ccc(-c4nc5ccccc5[nH]4)cc3)cc2)cc1`, the Inhibition worked out at 22%.

Take `COc1cc(F)c2nccc([C@@H](O)CN3CCC(NCc4cc5c(cc4F)OCCO5)CC3)c2c1`: the Inhibition came to 23%.

In turn, `COc1ccccc1N1CCN(Cc2cc(C(C)C)c(C)cc2O)CC1` yielded an Inhibition of 7%.

Take `COc1cccc(C2CCN(CCN3CCC(NC(=O)c4ccc(-c5ccc(Cl)cc5)cc4)CC3)CC2)c1`: the Inhibition is 31%.

The molecule `CO/C(=C\C=C\c1cc2cc(Cl)c(Cl)cc2[nH]1)C(=O)NC1CC2CCCC(C1)N2C` (stereo not given) had an Inhibition of 42%.

Molecule `CCc1cn(CCOC)c2ccc(C(=O)N[C@@H](Cc3ccccc3)[C@H](O)CNC(C)(C)CCCC(C)C)cc12.O=CO` gave an Inhibition of 35%.
